97 molecules from PubChem BioAssay AID1259251 (The Scripps Research Institute Molecular Screening Center, 2017) can be followed below.

What is called inhibition is the change of the read-out against control, counted positive when it falls.

Screen size: about 30,000 compounds; about 580 (1.9%) were called active. Cut-off read from the data, not from the text of the source: active = inhibition above about 43%; inactive = the rest. The sample as a whole holds a higher share of actives than the screen did.

Sequence of Serine/threonine-protein kinase ULK1 (Homo sapiens) (O75385 whole entry, looked up): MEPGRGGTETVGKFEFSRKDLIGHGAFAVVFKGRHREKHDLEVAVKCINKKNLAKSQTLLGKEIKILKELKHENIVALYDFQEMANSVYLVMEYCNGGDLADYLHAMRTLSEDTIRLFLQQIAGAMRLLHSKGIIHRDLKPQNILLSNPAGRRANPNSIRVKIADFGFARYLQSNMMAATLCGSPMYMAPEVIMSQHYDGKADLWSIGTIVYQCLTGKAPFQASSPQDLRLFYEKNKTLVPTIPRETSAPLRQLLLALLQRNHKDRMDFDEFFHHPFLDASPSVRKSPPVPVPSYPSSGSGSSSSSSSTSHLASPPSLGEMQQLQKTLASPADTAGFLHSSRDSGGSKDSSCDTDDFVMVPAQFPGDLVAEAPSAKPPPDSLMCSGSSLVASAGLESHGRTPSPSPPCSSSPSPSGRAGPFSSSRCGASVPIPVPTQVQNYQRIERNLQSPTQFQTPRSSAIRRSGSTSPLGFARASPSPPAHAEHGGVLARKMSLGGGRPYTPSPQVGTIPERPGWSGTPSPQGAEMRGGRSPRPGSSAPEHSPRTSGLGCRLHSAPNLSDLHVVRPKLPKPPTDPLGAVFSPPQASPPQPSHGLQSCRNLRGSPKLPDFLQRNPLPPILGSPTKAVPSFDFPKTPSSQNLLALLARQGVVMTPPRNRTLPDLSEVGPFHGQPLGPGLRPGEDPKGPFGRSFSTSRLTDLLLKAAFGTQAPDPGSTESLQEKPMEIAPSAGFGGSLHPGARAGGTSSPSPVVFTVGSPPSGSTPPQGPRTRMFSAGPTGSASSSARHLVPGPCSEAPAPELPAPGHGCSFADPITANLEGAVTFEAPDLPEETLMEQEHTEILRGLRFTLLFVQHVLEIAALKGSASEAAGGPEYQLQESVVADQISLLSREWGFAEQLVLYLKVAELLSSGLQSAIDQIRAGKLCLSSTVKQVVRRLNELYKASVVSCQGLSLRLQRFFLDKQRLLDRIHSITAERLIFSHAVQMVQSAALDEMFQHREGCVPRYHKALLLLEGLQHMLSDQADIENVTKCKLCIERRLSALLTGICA

The experiment has as its target Serine/threonine-protein kinase ULK1 (Homo sapiens) (UniProt O75385). The experiment can be described thus: ULK1 kinase inhibitors, primary screen, biochemical, AlphaScreen (AID 1259251).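 Note: 0% = median of compound wells and 100% = no enzyme.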 The following applies: AlphaScreen Atg13 phosphorylation by ULK1, luminescence; at 5.96 µM; stronger effect = higher value. For orientation: Bead proximity is the source of the signal in Alpha formats.
For the molecule `Fc1ccc(CNc2ncc3ccc(-c4cn[nH]c4)cc3c2Cl)cc1`, the inhibition is 70.6% (active). In the case of `c1ccc(-c2ncn[nH]2)c(Nc2ccnc(Nc3ccc(N4CCOCC4)cc3)c2)c1`, the inhibition is 24.2% (inactive). For `Cc1ccc(-c2ncn(-c3ccc(Nc4nccc(-c5cc(C#N)cc(N6CCCC(O)C6)c5)n4)cc3)n2)cn1` (configuration not stated) the value was 0.75% (inactive); for `COc1cccc(CNC(=O)Nc2ccc(-c3cn[nH]c3)cc2OC2CCC(O)C2)c1` (configuration not stated), 2.68% (inactive). Consider `c1ccc(CN2CCC(Nc3ccnc(NC4CCN(Cc5ccccc5)CC4)n3)CC2)cc1`, for which the inhibition was -6.32% (inactive). For `O=C(NCCCN1CCCC1=O)c1cnc(-c2ccccc2)s1`, the inhibition is 0.58% (inactive). Next, `CC(C)N(CCNC(=O)Cc1cn(-c2ccc(Nc3ccc(N4CCOCC4)cc3)nn2)c2ccccc12)C(C)C`: 5.92% (inactive); `Cc1ncccc1-c1ncn(-c2ccc(Nc3nccc(-c4cc(F)cc(N5CCOCC5)c4)n3)cc2)n1`: 5.38% (inactive); `COc1ccc(C(N)c2nc3ccc(-c4cn[nH]c4)cc3c(=O)[nH]2)cc1` (configuration not stated): 16% (inactive). For `CC(=O)Nc1ccc2cnn(-c3cccc(C(=O)NCCN4CCOCC4)c3)c2c1` the value was -2.64% (inactive). In the case of `CC[C@H]1OC(=O)[C@H](C)C(=O)[C@H](C)[C@@H](O[C@@H]2O[C@H](C)C[C@H](N(C)C)[C@H]2O)[C@](C)(OC)C[C@@H](C)C(=O)[C@H](C)[C@@H]2N(CCCCn3cnc(-c4cccnc4)c3)C(=O)OC21C` (some centres not stated), the inhibition was -2.96% (inactive). For `COc1cc2nc(Nc3ccccc3)nc(NCc3cccc(C(F)(F)F)c3)c2cc1OC` the value was -26.9% (inactive); for `CCN(CC)CCNC(=O)c1cc(S(C)(=O)=O)ccc1OC`, 13% (inactive). `Cc1cccc(C(=O)NCc2ccccc2)c1N1CCC2(CC1)OCCO2`: the inhibition was 4.05% (inactive).

Take `COc1ccc(-c2nc3ncnc(NCCc4ccc(O)cc4)c3[nH]2)cn1`: the inhibition is -9.33% (inactive). For the molecule `CN(C)c1cccc(Nc2cc(C(=O)NC3CC3)c3ccccc3n2)c1`, the inhibition is 4.11% (inactive). Regarding `CC(=O)Nc1ccc(Nc2nc(Nc3ccccn3)ncc2C)cc1`, the inhibition was 8.71% (inactive). Next, `Cc1cc(NCc2cccc(C(F)(F)F)c2)nc(NC2CCC(O)CC2)n1` (configuration not stated): -8.27% (inactive); `O=C(NC1CC1)c1cccc(Nc2cccnc2)n1`: -1.02% (inactive); `COc1cc(Nc2cc(NC3CC3)ncn2)cc(OC)c1OC`: -5.2% (inactive). For `COc1cc(NC(=O)c2cnc(Nc3ccc(C(F)(F)F)cc3)s2)cc(OC)c1OC` the value was -10.3% (inactive).

Consider `C[C@@H](CN)Oc1ncccc1C(=O)Nc1ccc2[nH]ncc2c1`, for which the inhibition was 0.92% (inactive).

As for `Oc1ccc(CCNc2nc(Nc3ccncn3)nc3c2ncn3C2CCCCC2)cc1`, the inhibition is 14.6% (inactive). With `COc1cccc(CNC(=O)Nc2ccc(-c3cn[nH]c3)cc2OC2CCNC2)c1` (configuration not stated), the inhibition is 55.8% (active).

On to `O=C(Nc1ccc2[nH]ncc2c1)[C@H]1C[C@@H](O)CN1C(=O)Cc1ccc(Br)cc1`, for which the inhibition is 5.77% (inactive). For `CNC(=O)c1cc(F)ccc1Nc1cc(Nc2ccc3c(c2)CCC(=O)N3)ncc1C(F)(F)F` the value was 85.8% (active). `CC(C)c1nc2ccc(-c3ccnn3C)cc2c(=O)[nH]1`: the inhibition is -1.76% (inactive). Next, `COc1ccc(-c2nc(NCCN3CCOCC3)c3ncn(-c4ccccc4)c3n2)cn1`: -16.5% (inactive); `CC(C)n1c(N2CCOCC2)nc2c(NCc3ccccc3)ncnc21`: -2.96% (inactive). For `O=C(Oc1ccc([N+](=O)[O-])cc1)c1ccc2c(c1)C(=O)N(c1ccc([N+](=O)[O-])cc1)C2=O` the value was 8.64% (inactive); for `CC(C)(C)NC(=O)N1CCCN(c2ccc(S(C)(=O)=O)cc2)CC1`, 6.31% (inactive); for `CCN(CC)CCNC(=O)c1ccc(Nc2cc(Nc3ccccc3C(=O)NC)c(C(F)(F)F)cn2)c(C)c1`, 88.5% (active).

Consider `OCCNc1nc(Nc2ccc3ncccc3c2)nc2nc[nH]c12`, for which the inhibition is 62.7% (active). Consider `CC(C)n1cnc2c(NCc3cccnc3)nc(Nc3ccc(N4CCOCC4)cc3)nc21`, for which the inhibition is 1.97% (inactive).

For `O=C(Nc1nc2c(s1)CN(Cc1ccccc1)CC2)c1cc(Cl)ccc1Cl`, the inhibition was -4.96% (inactive). Next, `O=C(Nc1ccc2[nH]ncc2c1)[C@@H]1C[C@H](O)CN1C(=O)Cc1ccc(Br)cc1`: 5.62% (inactive); `Cn1cc(-c2cc(Nc3ccc(-n4cnc(N5CCC(O)CC5)n4)cc3)ncc2Cl)cn1`: -17% (inactive); `O=C1Cc2cc(Nc3cc(Nc4ccccn4)c(C(F)(F)F)cn3)ccc2N1`: 38.2% (inactive). For `COc1cc(OC)nc(Oc2ccccc2/C=N/N(C)C(N)=S)n1` the value was 10.3% (inactive). For `CNC(=O)c1cc(F)ccc1Nc1cc(Nc2ccc(NC(C)=O)cn2)ncc1C(F)(F)F` the value was 89% (active); for `COc1cc(Nc2nc(NCc3cccc(C(F)(F)F)c3)c3ncn(C4CCCCC4)c3n2)cc(OC)c1OC`, -5.25% (inactive); for `O=C(Nc1ccc(N2CCOCC2)cc1)c1cnc(Nc2ccc(-n3ccnc3)cc2)s1`, 17.6% (inactive). For `COc1ccc(Cl)cc1NC(=O)COc1cccc2c1OC(C)(C)C2`, the inhibition is -8.02% (inactive). Turning to `COc1cccc(CN(CCN(C)C)C(=O)c2cn3cc(-c4ccnc(N)n4)ccc3n2)c1`, the inhibition is 0.96% (inactive). For `COc1ccc(Oc2ncc(-c3ccc(OC)cc3)cn2)cc1` the value was -2.6% (inactive). `Cn1c(Nc2nc3ccc(C(=O)NCCO)cc3s2)nc2ccccc21`: the inhibition is 20.6% (inactive).

In the case of `FC(F)(F)c1ccc(Cn2cnc3c(Nc4ccc5c(c4)OCO5)nc(N4CCC(N5CCOCC5)CC4)nc32)cc1`, the inhibition was 10% (inactive).

With `O=C(NCc1cccc(NC(=O)C2CC2)c1)Nc1ccc(-c2cn[nH]c2)cc1`, the inhibition is 6.93% (inactive). On to `Cn1cc(-c2nc(Nc3ccc(-n4cnc(N5CCC(O)CC5)n4)cc3)ncc2Br)cn1`, for which the inhibition is 85.1% (active).

As for `COc1cc(Nc2cc(-c3nocc3-c3cnn(C)c3)ccn2)ccc1N1CCOCC1`, the inhibition is -3.85% (inactive). In the case of `Cc1nc(C)n(-c2ccc(Nc3ncc4ccc(-c5cnn(C)c5)cc4n3)cc2)n1`, the inhibition is 75.2% (active). For `O=C(NCc1cccc(Cl)c1)Nc1ccc(-c2cn[nH]c2)cc1` the value was 16% (inactive); for `COc1ccc(CCNC(=O)c2cnc(-c3cccs3)s2)cc1`, -2.76% (inactive). As to `CCCNC(=O)c1ccc2nc(-c3c(C)nn(C)c3C)sc2c1`, the inhibition was 1.04% (inactive).

For `Cn1cc(-c2cc(Nc3ccc(N4CCOCC4)cn3)ncc2Cl)cn1`, the inhibition was 53.2% (active).

For `O=C1CCCN1CCCNc1nc(Nc2ccc3ncccc3c2)nc2nc[nH]c12`, the inhibition was 67.6% (active). For `Cn1c(Nc2nc(NCc3cccc(C(F)(F)F)c3)c3ncn(C4CCCCC4)c3n2)nc2ccccc21` the value was 8.91% (inactive); for `N#Cc1cccc(C[C@H](N)c2nc3ccc(-c4ccncc4)cc3[nH]2)c1`, 7.99% (inactive). For `O=C1NC(=S)NC(=O)C1=Cc1ccc(-c2ccc([N+](=O)[O-])c(Cl)c2)o1` the value was 24.2% (inactive).

Consider `COc1cccc(Nc2nccc(-c3ccc4c(=O)n(C5CC5)c(C)nc4c3)n2)c1`, for which the inhibition was 21.2% (inactive).

Regarding `O=C(CNS(=O)(=O)c1ccc(Cl)cc1)OCC(=O)c1ccccc1`, the inhibition was 14.9% (inactive). As to `CC(=O)OCc1nc2ccc(-c3ccncc3)cc2[nH]1`, the inhibition was -6.82% (inactive). For `CC(C)n1cnc2c(Nc3ccc(N4CCOCC4)cc3)nc(NC3CCC(O)CC3)nc21` (configuration not stated) the value was 43.6% (active); for `Cc1c[nH]c2ncnc(-c3ccc4c(C(=O)Nc5cccc(C(=O)NC(C)C)c5)n(CC5CC5)nc4c3)c12`, 50.2% (active); for `COc1cc(CNC(=O)c2cnc3cc(-c4cn[nH]c4)ccn23)cc(OC)c1`, -6.5% (inactive).

For `COCCn1nnnc1C(c1cc2ccc(C)cc2[nH]c1=O)N1CCc2ccccc21` (configuration not stated), the inhibition is -5.34% (inactive). Next, `CCN(CC)C(=O)C1CCCN(c2cccc(C(=O)NCc3nc4ccccc4[nH]3)c2)C1` (configuration not stated): 7.49% (inactive); `CC(C)N(CCNC(=O)c1ccnc(Nc2ccc(C(F)(F)F)cc2)c1)C(C)C`: -25.3% (inactive). Next, `CCN(CC)C(=O)C1CCCN(c2nc(NCCOc3ccccc3)c3ncn(C(C)C)c3n2)C1` (configuration not stated): 4.04% (inactive); `COc1ccc(CCNc2cc(NC3CCN(Cc4ccccc4)CC3)ncn2)cc1`: -6.44% (inactive).

Take `Cn1c(Nc2nc(NC3CC3)c3ncn(C4CCCCC4)c3n2)nc2ccccc21`: the inhibition is 36.9% (inactive). For `CCOc1ccccc1C1/C(=C(\O)c2ccc(OC)cc2C)C(=O)C(=O)N1CCN(C)C` (configuration not stated) the value was -3.39% (inactive).

For the molecule `CC(=O)Nc1ccc(Nc2ncnc3c2nc(-c2cccc(N)c2)n3C(C)C)cc1`, the inhibition is -4.82% (inactive). Next, `CCCNc1nc(-c2cccc(C(C)=O)c2)nc2c1ncn2-c1ccccc1`: -6.8% (inactive); `Cc1noc(C)c1-c1nc(N)c2ncn(-c3ccccc3)c2n1`: 29.2% (inactive). For `Cc1cnnn1-c1ccc(Nc2nccc(-c3cc(C#N)cc(N4CCOCC4)c3)n2)cc1` the value was 14.1% (inactive); for `CNC(=O)c1ccccc1Nc1nc(Nc2ccc(N3CCOCC3)cc2OC)ncc1Cl`, 77.3% (active); for `c1ccc(CN2CCC(Nc3nc(-c4ccccc4)nc4c3ncn4C3CCCCC3)CC2)cc1`, -30.6% (inactive). Next, `COc1cc2nc(-c3cccc(N)c3)nc(NCCN3CCOCC3)c2cc1OC`: -4.6% (inactive); `CC(C)n1c(-c2ccc(C(N)=O)cc2)nc2c(NCCN3CCOCC3)ncnc21`: -4.64% (inactive); `CCOC(=O)c1cc[n+](CC(=O)c2ccc(NC(=O)c3ccccc3)cc2)cc1`: 3.76% (inactive). Take `O=C(NCCCN1CCCC1=O)c1cccc(Cl)n1`: the inhibition was 10.3% (inactive).

Turning to `COc1cc(N2CCOCC2)ccc1Nc1cc(Nc2ccccc2-n2cccn2)c(C(F)(F)F)cn1`, the inhibition is 77% (active). For `c1ccc(-n2cnc(-c3ccnc(Nc4ccc(N5CCOCC5)cc4)c3)n2)cc1` the value was -3.17% (inactive); for `c1cncc(Nc2nccc(Nc3ccc(N4CCOCC4)cc3)n2)c1`, 10% (inactive). For the molecule `CC(=O)Nc1ccc(Nc2cc(Nc3ccccn3)nc(N)n2)cc1`, the inhibition was -21.9% (inactive).

Consider `O=C(NCc1cccc(C(F)(F)F)c1)c1cnc(NCCCN2CCCC2=O)s1`, for which the inhibition was -7.22% (inactive). For `CC(=O)Nc1ccc(NC(=O)c2ccc(-c3ccc(C(N)=O)cc3)s2)cc1` the value was -5.71% (inactive); for `Cc1cnc(-c2c(C)noc2C)nc1Nc1ccc(N2CCOCC2)cc1`, -1.73% (inactive); for `CC(=O)NNC(=O)C(C)Oc1ccc(Cl)cc1Cl` (configuration not stated), 3.12% (inactive). For `CCN(CC)CCOc1ccc(Nc2cc(Nc3ccccc3C(=O)NC)c(C(F)(F)F)cn2)c(OC)c1` the value was 91.6% (active); for `COc1cc2nc(Nc3nccc4ccccc34)nc(NCc3cccc(C(F)(F)F)c3)c2cc1OC`, -3.82% (inactive).

Take `FC(F)(F)c1ccc(Cn2cnc3c(Nc4ccccc4)nc(N4CCN(c5ccccn5)CC4)nc32)cc1`: the inhibition is -7.96% (inactive). With `c1ccc(Nc2nccc(Nc3ccc(N4CCOCC4)cc3)n2)cc1`, the inhibition was 4.53% (inactive). Next, `Cn1nnnc1-c1ccc(Nc2nccc(-c3ccc(N4CCC(O)CC4)c(C#N)c3)n2)cc1`: 64.2% (active). On to `COc1cc2nc(-c3csc4ccccc34)nc(Nc3ccc(Oc4ccccc4)cc3)c2cc1OC`, for which the inhibition is -36.4% (inactive). Next, `CC(=O)c1cccc(-c2nc3ncnc(NCc4nc5ccccc5[nH]4)c3[nH]2)c1`: -5.39% (inactive).
